Tests used:
[1] = molecular target: T1, Ephrin type-A receptor 3 (Homo sapiens) (UniProt P29320); conditions: at 10 µM
T1 sequence (whole entry): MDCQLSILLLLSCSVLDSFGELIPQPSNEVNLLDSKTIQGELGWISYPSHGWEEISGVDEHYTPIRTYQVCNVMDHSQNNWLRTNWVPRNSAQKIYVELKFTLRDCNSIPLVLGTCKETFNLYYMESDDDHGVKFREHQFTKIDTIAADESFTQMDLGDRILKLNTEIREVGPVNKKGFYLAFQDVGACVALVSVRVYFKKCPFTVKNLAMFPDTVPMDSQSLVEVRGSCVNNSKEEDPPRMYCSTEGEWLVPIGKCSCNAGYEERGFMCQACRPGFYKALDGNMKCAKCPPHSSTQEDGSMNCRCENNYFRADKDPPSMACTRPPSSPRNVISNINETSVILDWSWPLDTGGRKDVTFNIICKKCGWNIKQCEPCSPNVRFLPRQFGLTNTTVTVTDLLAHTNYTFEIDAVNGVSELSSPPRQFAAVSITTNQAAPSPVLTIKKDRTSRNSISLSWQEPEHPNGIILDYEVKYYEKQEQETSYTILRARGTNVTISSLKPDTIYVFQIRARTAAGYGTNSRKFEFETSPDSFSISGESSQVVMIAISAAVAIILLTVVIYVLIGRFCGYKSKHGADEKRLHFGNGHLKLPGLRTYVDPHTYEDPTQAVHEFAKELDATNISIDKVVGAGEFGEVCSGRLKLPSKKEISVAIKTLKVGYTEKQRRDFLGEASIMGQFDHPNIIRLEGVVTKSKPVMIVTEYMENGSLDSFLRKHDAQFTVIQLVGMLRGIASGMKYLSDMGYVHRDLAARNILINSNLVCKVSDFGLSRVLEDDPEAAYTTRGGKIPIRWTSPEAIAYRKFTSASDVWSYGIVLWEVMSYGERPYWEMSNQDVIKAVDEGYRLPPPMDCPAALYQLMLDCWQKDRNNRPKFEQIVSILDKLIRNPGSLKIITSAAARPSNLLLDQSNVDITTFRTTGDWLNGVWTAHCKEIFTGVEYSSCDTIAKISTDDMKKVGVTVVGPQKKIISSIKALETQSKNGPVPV

[2] = molecular target: Ephrin type-A receptor 4 (Homo sapiens) (UniProt P54764); conditions: at 1 µM
Chain of Ephrin type-A receptor 4 (Homo sapiens) (P54764 whole entry): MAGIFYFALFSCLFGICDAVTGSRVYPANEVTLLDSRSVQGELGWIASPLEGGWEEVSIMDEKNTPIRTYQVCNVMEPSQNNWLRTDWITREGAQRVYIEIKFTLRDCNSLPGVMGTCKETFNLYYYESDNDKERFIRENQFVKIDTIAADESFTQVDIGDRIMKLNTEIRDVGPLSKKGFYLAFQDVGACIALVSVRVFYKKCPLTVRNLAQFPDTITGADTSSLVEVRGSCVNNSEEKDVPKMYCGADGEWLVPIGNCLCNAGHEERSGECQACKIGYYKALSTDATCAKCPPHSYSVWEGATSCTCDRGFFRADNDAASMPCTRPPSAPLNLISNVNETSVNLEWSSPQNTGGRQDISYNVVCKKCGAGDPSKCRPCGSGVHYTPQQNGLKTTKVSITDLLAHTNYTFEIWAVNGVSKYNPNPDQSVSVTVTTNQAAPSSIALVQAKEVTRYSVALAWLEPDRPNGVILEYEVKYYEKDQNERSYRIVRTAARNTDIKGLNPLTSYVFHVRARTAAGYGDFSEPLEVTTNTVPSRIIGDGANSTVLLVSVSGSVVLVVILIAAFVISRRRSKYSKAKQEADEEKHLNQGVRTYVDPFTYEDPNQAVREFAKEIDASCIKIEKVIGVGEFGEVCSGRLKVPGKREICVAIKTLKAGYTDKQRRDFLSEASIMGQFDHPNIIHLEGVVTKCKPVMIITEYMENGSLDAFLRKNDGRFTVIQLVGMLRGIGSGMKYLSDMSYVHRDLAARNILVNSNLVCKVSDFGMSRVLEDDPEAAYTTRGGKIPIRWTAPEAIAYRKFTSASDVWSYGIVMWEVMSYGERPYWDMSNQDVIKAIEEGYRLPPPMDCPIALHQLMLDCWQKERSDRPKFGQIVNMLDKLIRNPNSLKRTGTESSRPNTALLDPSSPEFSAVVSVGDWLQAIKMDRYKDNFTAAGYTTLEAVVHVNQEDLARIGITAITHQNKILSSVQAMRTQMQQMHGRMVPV

[3] = molecular target: Ephrin type-A receptor 4 (Homo sapiens) (UniProt P54764); conditions: at 10 µM
[4] = molecular target: Ephrin type-A receptor 5 (Homo sapiens) (UniProt P54756); conditions: at 1 µM
Chain of Ephrin type-A receptor 5 (Homo sapiens) (P54756 whole entry): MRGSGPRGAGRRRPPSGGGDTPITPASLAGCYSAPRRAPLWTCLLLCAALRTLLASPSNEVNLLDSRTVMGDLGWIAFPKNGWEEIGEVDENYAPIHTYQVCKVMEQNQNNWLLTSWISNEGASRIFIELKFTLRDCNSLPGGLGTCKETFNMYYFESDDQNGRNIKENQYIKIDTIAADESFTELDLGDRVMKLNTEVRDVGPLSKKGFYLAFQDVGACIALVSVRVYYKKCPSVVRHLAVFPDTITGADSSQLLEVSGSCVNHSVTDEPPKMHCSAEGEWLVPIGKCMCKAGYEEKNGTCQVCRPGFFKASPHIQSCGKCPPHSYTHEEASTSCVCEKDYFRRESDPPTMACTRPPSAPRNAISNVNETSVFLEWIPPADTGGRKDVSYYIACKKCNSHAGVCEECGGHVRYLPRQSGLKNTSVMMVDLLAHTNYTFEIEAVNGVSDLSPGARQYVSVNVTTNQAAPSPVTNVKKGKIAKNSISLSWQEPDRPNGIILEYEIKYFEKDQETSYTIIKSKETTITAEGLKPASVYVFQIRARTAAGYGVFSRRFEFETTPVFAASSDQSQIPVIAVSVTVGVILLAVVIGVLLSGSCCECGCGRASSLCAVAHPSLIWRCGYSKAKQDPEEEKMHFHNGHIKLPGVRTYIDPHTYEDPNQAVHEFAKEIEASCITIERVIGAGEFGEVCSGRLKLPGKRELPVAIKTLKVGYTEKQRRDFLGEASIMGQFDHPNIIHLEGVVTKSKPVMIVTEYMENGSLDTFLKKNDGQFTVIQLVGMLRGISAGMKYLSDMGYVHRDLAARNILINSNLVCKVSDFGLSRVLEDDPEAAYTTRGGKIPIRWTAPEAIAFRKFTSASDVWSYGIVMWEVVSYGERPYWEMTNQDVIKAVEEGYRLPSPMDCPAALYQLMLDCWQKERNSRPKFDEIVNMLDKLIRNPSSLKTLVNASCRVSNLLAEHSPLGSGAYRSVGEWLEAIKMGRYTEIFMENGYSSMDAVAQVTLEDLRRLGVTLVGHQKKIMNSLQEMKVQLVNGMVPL

[5] = molecular target: Ephrin type-A receptor 5 (Homo sapiens) (UniProt P54756); conditions: at 10 µM
[6] = molecular target: Ephrin type-A receptor 7 (Homo sapiens) (UniProt Q15375); conditions: at 1 µM
Chain of Ephrin type-A receptor 7 (Homo sapiens) (Q15375 28-998 limits assumed): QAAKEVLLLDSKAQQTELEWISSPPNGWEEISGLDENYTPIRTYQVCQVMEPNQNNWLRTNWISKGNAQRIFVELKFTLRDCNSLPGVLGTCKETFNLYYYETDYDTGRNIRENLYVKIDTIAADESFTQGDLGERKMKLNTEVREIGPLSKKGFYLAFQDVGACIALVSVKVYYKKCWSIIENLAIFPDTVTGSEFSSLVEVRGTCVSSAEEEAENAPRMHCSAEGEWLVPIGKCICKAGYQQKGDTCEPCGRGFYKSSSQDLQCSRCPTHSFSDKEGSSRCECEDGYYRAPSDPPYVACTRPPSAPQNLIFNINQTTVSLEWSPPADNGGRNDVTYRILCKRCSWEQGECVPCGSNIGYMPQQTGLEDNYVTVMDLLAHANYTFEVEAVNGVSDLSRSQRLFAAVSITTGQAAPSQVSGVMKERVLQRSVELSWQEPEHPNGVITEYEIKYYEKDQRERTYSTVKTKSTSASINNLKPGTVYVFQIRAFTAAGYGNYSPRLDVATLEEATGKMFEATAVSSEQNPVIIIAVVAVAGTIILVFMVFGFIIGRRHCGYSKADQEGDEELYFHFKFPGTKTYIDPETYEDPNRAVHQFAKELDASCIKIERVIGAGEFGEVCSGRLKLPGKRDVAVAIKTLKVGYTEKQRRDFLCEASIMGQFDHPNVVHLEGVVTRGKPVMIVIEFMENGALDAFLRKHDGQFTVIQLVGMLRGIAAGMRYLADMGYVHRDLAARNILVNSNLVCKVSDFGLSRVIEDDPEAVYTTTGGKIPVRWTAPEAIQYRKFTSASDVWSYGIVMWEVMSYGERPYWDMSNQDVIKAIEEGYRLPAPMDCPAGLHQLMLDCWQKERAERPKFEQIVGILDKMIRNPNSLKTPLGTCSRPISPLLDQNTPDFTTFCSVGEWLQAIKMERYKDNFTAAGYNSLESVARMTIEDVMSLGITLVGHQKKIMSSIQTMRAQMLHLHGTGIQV

[7] = molecular target: Ephrin type-A receptor 7 (Homo sapiens) (UniProt Q15375); conditions: at 10 µM
[8] = molecular target: T2, Ephrin type-A receptor 8 (Homo sapiens) (UniProt P29322); conditions: at 1 µM
T2 sequence (whole entry): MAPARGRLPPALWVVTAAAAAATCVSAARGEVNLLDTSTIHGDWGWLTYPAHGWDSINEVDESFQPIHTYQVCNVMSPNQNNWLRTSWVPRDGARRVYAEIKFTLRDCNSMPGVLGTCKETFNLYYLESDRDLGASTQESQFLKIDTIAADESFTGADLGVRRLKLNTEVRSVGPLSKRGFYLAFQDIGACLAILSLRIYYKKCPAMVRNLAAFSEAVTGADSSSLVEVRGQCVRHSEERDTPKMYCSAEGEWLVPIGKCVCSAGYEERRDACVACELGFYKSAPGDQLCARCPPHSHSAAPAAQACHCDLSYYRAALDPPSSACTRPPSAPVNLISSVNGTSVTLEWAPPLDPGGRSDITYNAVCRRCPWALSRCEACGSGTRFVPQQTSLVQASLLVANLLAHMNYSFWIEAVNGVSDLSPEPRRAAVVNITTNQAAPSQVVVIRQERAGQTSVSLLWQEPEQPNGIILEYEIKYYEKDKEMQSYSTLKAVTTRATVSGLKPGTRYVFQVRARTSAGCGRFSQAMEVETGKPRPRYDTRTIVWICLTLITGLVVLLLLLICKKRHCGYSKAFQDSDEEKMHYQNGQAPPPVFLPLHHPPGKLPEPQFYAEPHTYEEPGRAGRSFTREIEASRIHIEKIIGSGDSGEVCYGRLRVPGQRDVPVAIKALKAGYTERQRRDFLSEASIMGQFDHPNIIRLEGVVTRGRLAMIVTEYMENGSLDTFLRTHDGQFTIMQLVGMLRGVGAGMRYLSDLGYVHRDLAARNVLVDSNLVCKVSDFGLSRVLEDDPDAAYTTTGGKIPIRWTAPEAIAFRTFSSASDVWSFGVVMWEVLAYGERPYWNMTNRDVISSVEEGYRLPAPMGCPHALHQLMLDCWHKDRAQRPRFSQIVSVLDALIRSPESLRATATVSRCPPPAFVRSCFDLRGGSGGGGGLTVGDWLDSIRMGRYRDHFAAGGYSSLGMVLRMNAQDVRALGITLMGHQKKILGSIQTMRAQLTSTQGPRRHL

[9] = molecular target: T2, Ephrin type-A receptor 8 (Homo sapiens); conditions: at 10 µM
[10] = molecular target: T3, Ephrin type-B receptor 1 (Homo sapiens) (UniProt P54762); conditions: at 1 µM
T3 sequence (whole entry): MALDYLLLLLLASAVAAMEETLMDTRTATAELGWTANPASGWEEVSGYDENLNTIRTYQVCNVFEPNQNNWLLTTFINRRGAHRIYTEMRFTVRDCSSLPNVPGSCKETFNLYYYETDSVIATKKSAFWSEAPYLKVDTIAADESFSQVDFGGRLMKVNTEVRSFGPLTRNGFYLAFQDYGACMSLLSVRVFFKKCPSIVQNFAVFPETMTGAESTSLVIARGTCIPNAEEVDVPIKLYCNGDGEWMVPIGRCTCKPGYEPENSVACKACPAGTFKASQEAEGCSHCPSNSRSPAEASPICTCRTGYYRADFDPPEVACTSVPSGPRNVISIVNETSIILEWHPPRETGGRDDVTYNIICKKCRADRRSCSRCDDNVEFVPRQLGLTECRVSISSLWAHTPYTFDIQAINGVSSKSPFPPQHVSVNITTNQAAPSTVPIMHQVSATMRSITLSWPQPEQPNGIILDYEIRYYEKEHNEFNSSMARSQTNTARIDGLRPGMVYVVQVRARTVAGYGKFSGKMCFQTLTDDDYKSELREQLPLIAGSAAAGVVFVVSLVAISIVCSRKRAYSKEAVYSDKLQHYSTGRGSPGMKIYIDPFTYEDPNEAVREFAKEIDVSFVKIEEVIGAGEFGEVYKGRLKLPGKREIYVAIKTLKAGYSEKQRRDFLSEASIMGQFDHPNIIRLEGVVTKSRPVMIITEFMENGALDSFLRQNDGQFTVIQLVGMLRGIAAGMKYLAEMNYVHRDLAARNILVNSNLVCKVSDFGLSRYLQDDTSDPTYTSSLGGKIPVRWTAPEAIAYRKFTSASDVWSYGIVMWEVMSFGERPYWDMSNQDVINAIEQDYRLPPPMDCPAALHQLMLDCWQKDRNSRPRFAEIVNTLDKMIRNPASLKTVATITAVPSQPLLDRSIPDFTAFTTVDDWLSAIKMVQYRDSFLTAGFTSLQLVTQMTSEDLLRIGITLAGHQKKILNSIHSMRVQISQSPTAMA

In the case of `Cc1ccc(S(=O)(=O)/C=C/C#N)cc1`, the residual activity [1] is reported as 105%, the residual activity [2] is reported as 106% and the residual activity [3] is reported as 110%. It also gave a residual activity [4] of 107%, a residual activity [5] of 101% and a residual activity [6] of 94%. The residual activity [7] was 96%, the residual activity [8] was 94% and the residual activity [9] was 102%. For the same compound, the residual activity [10] was 93%.
